Measurements reported in PubChem BioAssay (EPA / NIEHS).
Inconclusive results are not listed. Active and inactive are the calls of the source. Rule for the calls: active = hit-call score of the fitted dose curve at least 0.9, where 1 is the maximum; inconclusive = response in the unintended direction; inactive = score below 0.9.

What follows are molecules tested against Nucleoli Translocation, AR (gene 367) (UniProt P10275) (assay: UPITT_HCI_U2OS_AR_TIF2_Nucleoli_Antagonist: University of Pittsburgh U2OS Androgen Receptor-Transcriptional Intermediary Factor 2 (AR-TIF2) Antagonism High Content Imaging Assay for Nucleoli Translocation (AID 2283997)).
Text: UPITT_AR_TIF2_PPIB is a cell-based, high-content imaging assay that uses U2OS, a human osteosarcoma cell line, expressing a human androgen receptor fused to red fluorescent protein and the coactivator TIF2 fused to green fluorescent protein. UPITT_HCI_U2OS_AR_TIF2_Nucleoli_Antagonist is one of four assay components measured from the UPITT_AR_TIF2_PPIB assay. It is designed to make measurements of red fluorescence localized in the nucleolar region of the cell nucleus as detected with high-content fluorescent imaging.Data from the assay component UPITT_HCI_U2OS_AR_TIF2_Nucleoli_Antagonist was analyzed into 1 assay endpoint. This assay endpoint, UPITT_HCI_U2OS_AR_TIF2_Nucleoli_Antagonist, was analyzed in the positive analysis fitting direction relative to DHT as the baseline of activity. Using a type of binding reporter, measures of receptor for loss-of-signal activity can be used to understand the binding at the pathway-level as it relates to the gene AR.
Daughter plates containing 2 uL of 10 mM compounds in DMSO were prepared and replicated from the 384-well Library of Pharmacologically Active Compounds (LOPAC) master plates using the Bravo outfitted with a 384-well transfer head. Aluminum adhesive plate seals were applied with an Abgene Seal-IT 100 (Rochester, NY) plate sealer, and the plates were stored at -20 C in a Matrical MatriMinistore (Spokane, WA) automated compound storage and retrieval system. For screening, LOPAC daughter plates were withdrawn from -20C storage, thawed to ambient temperature, centrifuged 1-2 min at 50 g, and the plate seals were removed before the transfer of 98 uL of serum-free tissue culture medium (SFM) into wells using the BioTek Microflo liquid handler (BioTek, Winooski, VT) to generate a 200 uM intermediate stock concentration of library compounds (2.0% DMSO). The diluted compounds were mixed by repeated aspiration and dispensation using a 384-well P30 dispensing head on the Evolution P3 (EP3) liquid handling platform (PerkinElmer, Waltham, MA) and then 5 uL of diluted compounds was transferred to the wells of assay plates. In the LOPAC screen, compounds were individually tested at a final concentration of 20 uM (0.2% DMSO). After the diluted compounds had been transferred from the daughter plates to the primary HCS assay plates, aluminum adhesive plate seals were applied and the diluted daughter plates were stored frozen at -20C. To confirm active compounds identified in the primary screen, we withdrew the LOPAC daughter plates containing the 200 uM intermediate concentration of library compounds (2.0% DMSO) from -20C storage, thawed them to ambient temperature, centrifuged them for 1-2 min at 50 g, and removed the plate seals. A work list was generated to direct the Multiprobe Janus liquid handling platform (PerkinElmer) to cherry pick 75 uL from the wells of the diluted daughter plates that were flagged active in the primary screen and to reformat these into a 384-well plate hit confirmation daughter plate. Five microliters of primary HCS active compounds was then transferred into triplicate wells of assay plates using a 384-well P30 dispensing head on the Evolution P3 (EP3) liquid handling platform (PerkinElmer). […] Daughter plates containing 2 uL of the serially diluted compounds in DMSO were prepared and replicated from the 384-well serial dilution master plates using the Bravo outfitted with a 384-well transfer head. Aluminum adhesive plate seals were applied and plates were stored at -20C. […] The ImageXpress Ultra (IXU) platform (Molecular Devices LLC, Sunnyvale, CA) and The ImageXpress Micro (IXM) platform were used for imaging.

Sequence of Nucleoli Translocation, AR (gene 367) (P10275 whole entry, looked up, the tested form may be a part): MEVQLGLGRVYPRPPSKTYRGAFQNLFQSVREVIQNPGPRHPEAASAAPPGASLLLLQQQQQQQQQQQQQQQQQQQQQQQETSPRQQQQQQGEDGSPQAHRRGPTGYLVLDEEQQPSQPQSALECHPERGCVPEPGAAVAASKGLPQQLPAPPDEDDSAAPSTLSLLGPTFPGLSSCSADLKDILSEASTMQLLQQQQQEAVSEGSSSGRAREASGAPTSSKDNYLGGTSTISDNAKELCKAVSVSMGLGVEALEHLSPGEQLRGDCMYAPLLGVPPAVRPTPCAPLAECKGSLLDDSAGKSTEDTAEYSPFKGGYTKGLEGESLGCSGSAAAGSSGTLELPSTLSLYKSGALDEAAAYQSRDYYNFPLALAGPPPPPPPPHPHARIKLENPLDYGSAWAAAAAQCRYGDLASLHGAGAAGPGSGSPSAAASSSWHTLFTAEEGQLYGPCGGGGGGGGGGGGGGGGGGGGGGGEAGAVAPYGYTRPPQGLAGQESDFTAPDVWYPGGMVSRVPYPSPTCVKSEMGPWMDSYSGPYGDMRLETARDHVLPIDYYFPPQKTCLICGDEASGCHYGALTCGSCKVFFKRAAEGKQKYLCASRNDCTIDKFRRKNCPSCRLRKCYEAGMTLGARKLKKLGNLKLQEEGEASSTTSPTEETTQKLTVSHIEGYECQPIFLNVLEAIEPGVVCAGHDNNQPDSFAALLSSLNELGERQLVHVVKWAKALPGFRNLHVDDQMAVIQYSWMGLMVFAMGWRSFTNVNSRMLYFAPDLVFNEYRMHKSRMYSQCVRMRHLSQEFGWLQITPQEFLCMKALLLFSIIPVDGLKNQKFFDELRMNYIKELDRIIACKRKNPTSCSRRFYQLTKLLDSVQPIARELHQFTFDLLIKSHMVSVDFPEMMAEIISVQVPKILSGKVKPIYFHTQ

Structure (SMILES) | outcome | AC50
Cc1nn(-c2cc(NS(C)(=O)=O)c(Cl)cc2Cl)c(=O)n1C(F)F | inactive | 
C[N+]1(C)CCCCC1 | inactive | 
COc1ccc(C(=CC(=O)N2CCOCC2)c2ccc(Cl)cc2)cc1OC |  | 3.21 µM (active)
CCCOc1nn(C(=O)NS(=O)(=O)c2ccccc2C(=O)OC)c(=O)n1C | inactive | 
Nc1c(Cl)cc([N+](=O)[O-])cc1Cl |  | 41.7 µM (active)
C=C(C)[C@H]1Cc2c(ccc3c2O[C@@H]2COc4cc(OC)c(OC)cc4[C@@H]2C3=O)O1 |  | 50 µM (active)
O=c1ccc(=O)[nH][nH]1 | inactive | 
CCc1cccc(CC)c1N(COC)C(=O)CCl |  | 20.1 µM (active)
CCCSP(=O)(OCC)SCCC | inactive | 
COP(=O)(OC)OC(Br)C(Cl)(Cl)Br (centres undefined) |  | 13.6 µM (active)
CC(COc1ccc(Oc2ccccc2)cc1)Oc1ccccn1 (centres undefined) | inactive | 
CCOP(=O)(NC(C)C)Oc1ccc(SC)c(C)c1 (centres undefined) | inactive | 
CCOC(=O)COc1cc(-c2nn(C)c(OC(F)F)c2Cl)c(F)cc1Cl | inactive | 
N#CSCSC#N |  | 16.5 µM (active)
CCC(=O)Nc1ccc(Cl)c(Cl)c1 |  | 14.3 µM (active)
COP(=O)(OC)SCn1c(=O)oc2cc(Cl)cnc21 | inactive | 
CCCCOC(=O)c1ccccc1C(=O)O | inactive | 
CC(C)=CC1C(C(=O)OCN2C(=O)C3=C(CCCC3)C2=O)C1(C)C (centres undefined) | inactive | 
CNC(=O)ON=C(SC)C(=O)N(C)C | inactive | 
